Test results from PubChem BioAssay (Tox21).
Results filed as inconclusive are left out. Activity calls are given as the source filed them. Calls come from the whole dose curve; as a rule, active = well fitted cell-killing curve with a large enough effect in the repeat runs; inconclusive = weak or mixed curves, or effect the other way; inactive = no such curve, though single readings can be large or run the other way. Non-standard residues stand in square brackets, D forms with d. Residues, ends and D or L forms follow the SMILES beside them. *: point of attachment. Sta = CC(C)C[C@H](N)[C@@H](O)CC(=O)O; Isovaleryl = CC(C)CC(=O)*

Assay: qHTS assay to identify small molecule antagonists of the thyroid receptor (TR) signaling pathway - cell viability counter screen (AID 743064); note: nearly all actives have a fitted effect of over 50% in size
Conditions: GH3.TRE-Luc viability, CellTiter-Fluor, 24 h; series mostly up to 70.3 µM; activity change, negative = cytotoxic: at the top concentration
Description: National Center for Advancing Translational Sciences [NCATS]
NIH Chemical Genomics Center [NCGC]
U.S. Environmental Protection Agency [EPA]
National Institutes of Environmental Health Sciences [NIEHS]
National Toxicology Program [NTP]
U.S. Food and Drug Administration [FDA]
Thyroid receptor (TR), a nuclear hormone receptor, plays an important role in development, proliferation, differentiation, metabolism, brain function, and cardiovascular system. […] To profile the Tox21 10K compound library in TR signaling, a cell-based GH3-TRE-Luc assay (GH3.TRE-Luc cell line, developed by the laboratory of Dr. Albertinka J. Murk, Wageningen University) was used to measure the inhibition of TR. GH3 (rat pituitary tumor) cells stably expressing a TR activity sensor consisting of two TR response elements and a luciferase reporter gene. The cytotoxicity of the Tox21 compound library against the GH3.TRE-Luc cell line was tested in parallel by measuring the cell viability using CellTiter-Fluor assay (Promega, Madison, WI) in the same wells.
Tox21 Assay Protocol Summary:
GH3.TRE-Luc cells were dispensed at 1500 cells/4 uL/well into 1536-well white solid bottom plates using a Multidrop Combi dispenser (Thermo Fisher Scientific Inc., Waltham, MA). After the assay plates were incubated at 37 C for 4 hours, 23 nL of library compound or DMSO controls was transferred to the assay plates by a pintool station (Kalypsys, San Diego, CA), followed by addition of 1 ul of T3 (1 nM, final concentration in the wells) to stimulate TR transactivation. The assay plates were incubated at 37 C for 23.5 h, and then 1 uL of CellTiter-Fluor reagent (Promega, Madision, WI) of measuring cytotoxicity was added to each well using a Bioraptr Flying Reagent Dispenser (FRD) workstation (Beckman Coulter, Indianapolis, IN, USA). The plates were incubated at 37C and 5% CO2 for additional 30 min, and fluorescence intensity was measured by a ViewLux plate reader (PerkinElmer, Shelton, CT).
% is set by controls: 0 for no effect and ±100 for the full control effect.

Row | Structure (SMILES) | activity change, negative = cytotoxic | Potency
1 | CN(C)CCC[C@@]1(c2ccc(F)cc2)OCc2cc(C#N)ccc21 | -29.3% (inactive) | 
2 | CCCCC(CC)CCC(CC(C)C)OS(=O)(=O)O (stereo not given) |  | inactive
3 | NNC(=O)CCCCC(=O)NN | 3.02% (inactive) | 
4 | C=CCN1CCc2nc(N)sc2CC1 | 13.7% (inactive) | 
5 | C=CCN(CC=C)CC=C | 12.4% (inactive) | 
6 | CC(=O)SCC(CC(=O)c1ccc(C)cc1)C(=O)O (stereo not given) | -10.6% (inactive) | 
7 | O=S(=O)(O)CC(O)CCl (stereo not given) | -2.13% (inactive) | 
8 | CCCC(=O)C(CC)Sc1ccoc1C (stereo not given) | 8.81% (inactive) | 
9 | N#CC1(N)CCCCC1 | 0% [at 95 µM] (inactive) | 
10 | CC1(C)S[C@@H]2[C@H](NC(=O)Cc3ccccc3)C(=O)N2[C@H]1C(=O)O (tested in a mixture with another compound) | 10.8% (inactive) | 
11 | CC(C)CC(=O)N[C@H](C(=O)N[C@H](C(=O)N[C@@H](CC(C)C)[C@@H](O)CC(=O)N[C@@H](C)C(=O)N[C@@H](CC(C)C)[C@@H](O)CC(=O)O)C(C)C)C(C)C (Isovaleryl-VV[Sta]A[Sta]-OH) | -18.1% (inactive) | 
12 | CN(C)CCc1c[nH]c2ccc(C[C@H]3COC(=O)N3)cc12 | 25.1% (inactive) | 
13 | Cc1ccc2cccnc2c1 | -2.59% (inactive) | 
14 | O=c1[nH]c(=O)c2cn[nH]c2[nH]1 | 0.551% (inactive) | 
15 | CC1(C)C(=O)C(C)(C)C1=O | -1.97% (inactive) | 
16 | C/C(=N\O)c1ccc(OCC(=O)N2CCCCC2)cc1 | 19.5% (inactive) | 
17 | CCCCCC(=O)CC | 22.6% [at 95 µM] (inactive) | 
18 | CC/C=C/CCCCCCCCCCOC(C)=O | 17.5% (inactive) | 
19 | CC(C)(Sc1cc(C(C)(C)C)c(O)c(C(C)(C)C)c1)Sc1cc(C(C)(C)C)c(O)c(C(C)(C)C)c1 | -7.98% [at 32.5 µM] (inactive) | 
20 | CCOC(=O)CC | 17.6% (inactive) | 

Row | Structure (SMILES) | activity change, negative = cytotoxic | Potency
21 | CC1=C(O)C(=O)CO1 | -1.2% (inactive) | 
22 | Cc1ccc2ccccc2n1 | -1.63% (inactive) | 
23 | CCOC(=O)CC(C(C)=O)C(C)=O | 9.88% (inactive) | 
24 | O=C1Nc2ccccc2C1=O | 1% (inactive) | 
25 | Cc1ccc(OC(=O)CC(C)C)cc1 | -1.64% (inactive) | 
26 | CN(C)CCCN(C)C | 20.5% [at 8.44 µM] (inactive) | 
27 | CCCCCCCCCCCC(C)=O | 11.2% (inactive) | 
28 | CC(=O)Oc1ccc(C(C)=O)cc1 | 20.9% [at 95 µM] (inactive) | 
29 | C=CCON/C(CCC)=C1\C(=O)CC(C)(C)C(C(=O)OC)=C1O | -1.63% (inactive) | 
30 | O=CN1CCCCC1 | 2.5% (inactive) | 
31 | Clc1cc(Cl)c(Cl)c(Cl)c1Cl | 1.09% (inactive) | 
32 | C[C@H]1COc2c(C3(N)CC3)c(F)cc3c(=O)c(C(=O)O)cn1c23 | 16.9% (inactive) | 
33 | CC(C)(C)C(=O)CC(=O)C(C)(C)C | 5.02% [at 95 µM] (inactive) | 
34 | O=C(O)COc1ccc2ccccc2c1 | 1.19% (inactive) | 
35 | CCCC(=O)CC | 6.06% [at 95 µM] (inactive) | 
36 | CCO[Si](CC(C)C)(OCC)OCC | -0.89% (inactive) | 
37 | CC(C)C(C)C | 18.3% (inactive) | 
38 | COc1cnc(NS(=O)(=O)c2ccc(N)cc2)nc1 | 1.8% [at 32.5 µM] (inactive) | 
39 | COC(C)(C)CC(C)=O | 11.9% (inactive) | 
40 | COc1cc(NS(=O)(=O)c2ccc(N)cc2)ncn1 | 7.82% [at 32.5 µM] (inactive) | 
